# Source: PubChem BioAssay
# esBAF inh = blocks esBAF chromatin remodeling in mouse ES cells | Bmi1-luciferase knock-in reporter, 24 h; 100% = twice the neutral-well signal | AID 602393 | hit rate 2% among 350,000 | reporter increase, % at 12.5 µM; in the data active = activation above about 40%;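 note: 0% = median of the plate's neutral control wells and 100% = double that signal; a rise in the Bmi1 reporter signal indicates esBAF inhibition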
# MITF act = MITF TRPM1 promoter activation in melanoma cells. SK-MEL-5 TRPM1-promoter luciferase, 24 h; % of positive control, neutral wells = 0. activation, % at 12.5 µM. hit rate 0.75% among 300,000;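 active = mean activation of at least 80% with every replicate also reaching 80%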;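 note: 0% = neutral control wells and 100% = parthenolide positive control wells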
# Vif imaging = HIV Vif inhibition; inhibition, % at 7.49 µM; hit rate 0.35% among 340,000; HEK293T cells, Vif self-association by quenched fluorescence, imaging, 24 h; in the data active = inhibition above about 50%, passing the limit was not always enough
# N-glyco inh = N-linked glycosylation inhibition; D54 ERlucT glycosylation luciferase reporter, 24 h; percent of 100 nM tunicamycin response; reporter increase, % at 12.5 µM; hit rate 0.23% among 360,000;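 active = mean luciferase reporter signal, scaled so untreated is 0 and the glycosylation-blocking control 100, at or above a set limit in every replicate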;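 note: luciferase carries N-glycosylation sites so blocking glycosylation raises the light; 0% = median of neutral control wells and 100% = median of 100 nM tunicamycin wells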
# Wnt act = activators of Wnt/beta-catenin signaling | Wnt/beta-catenin reporter cell assay, activator, plate reader | activation, % at 9.35 µM | hit rate 1.2% among 300,000 | AID 743398; in the data active = activation above about 30%, passing the limit was not always enough;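 note: 0% = neutral control wells and 100% = positive control wells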
# PfHsp90 set2 = growth inhibition of yeast expressing Plasmodium Hsp90. S. cerevisiae expressing PfHsp90, BacTiter-Glo ATP, 48 h; yeast lacking PDR1 and PDR3 efflux regulators. inhibition, % at 9.4 µM. hit rate 0.32% among 310,000. AID 504621;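 active = every replicate shows inhibition above about 80%, whatever the replicate mean, limit read from the data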;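 note: 0% = DMSO neutral controls and 100% = 20 µM radicicol positive controls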
# Starred values were filed as active, the others as inactive; ? = inconclusive; · = no result shown. This is a sample that favours compounds with a hit; in the whole collection about 3% have one here.
SMILES,esBAF inh,MITF act,Vif imaging,N-glyco inh,Wnt act,PfHsp90 set2
COc1ccc(C(=O)c2c3ccc(OC)cc3[n+]([O-])n2Cc2ccc(C(N)=O)cc2)cc1,61*,50,-12,5,27,0
COc1cccc(NC(=O)c2ccc3nsnc3c2)c1,56*,62,6,-2,24,17
Clc1cccc(-c2nc(-c3ccccn3)no2)c1,·,-60,-20,-21,-19,35
c1ccc(OCCOc2ncnc3ccccc23)cc1,51*,?,-19,0,·,-19
Nc1ncccc1OCc1ccc(Br)cc1,·,102*,-8,-5,6,20
CCOC(=O)CN1Cc2cccc(C(=O)O)c2C1=O,8,8,-4,0,-1,-28
CCn1c(CCC(=O)Nc2ccccc2F)nnc1SCC(=O)Nc1ccc(OC)cc1,1,-5,·,1,1,-49
O=C(NC1CCCC1)C1c2ccccc2OCC(=O)N1CCc1c[nH]c2ccccc12 (stereo unspecified),·,·,·,·,-1,·
O=C(Nc1cccnc1)Nc1ccc2c(c1)OCO2,42*,·,20,-1,·,33
CCCCc1ccc(NC(=O)N2CCN(c3cc(C)nc4ccccc34)CC2)c(C)c1,-32,-15,-8,6,·,-5
Fc1cccc(Cl)c1Cc1noc(/C=C/c2ccccc2)n1,43*,60,-2,0,15,-37
Cc1cccc(C)c1NC(=S)NC(=O)c1ccc(Br)o1,1,-12,5,-3,-4,-44
CCN(CC)S(=O)(=O)c1ccc(C(=O)Nc2ccc(C(F)(F)F)n(C)c2=O)cc1,-9,-2,3,-2,-1,-25
CC(=O)c1c(C)[nH]c(C(=O)Nc2cc(C)ccc2C)c1C,0,4,3,-1,2,-5
CN(C)S(=O)(=O)c1ccc(NC(=O)c2ccccn2)cc1,14,?,-12,-3,2,20
CCOc1cc(C(=O)NC(C)Cc2cccs2)cc(OCC)c1OCC (stereo unspecified),·,-8,-11,-1,-20,-1
O=c1ccc2cc3ccoc3cc2o1,-9,·,26,0,-1,4
O=C(c1ccccc1)c1ccc(-c2ccc(O)cc2)cc1,76*,24,-3,5,35*,-9
CC1CCCCN1C(=O)c1c([N+](=O)[O-])cnn1C (stereo unspecified),-9,-1,5,1,-1,-26
C[C@@H]1CN([C@H](C)CO)C(=O)c2cc(C#CCc3ccccc3)cnc2O[C@H]1CN(C)Cc1ccc(C(=O)O)cc1,-2,·,·,·,·,·
CCOc1ccccc1N1CC(C(=O)NCCC2=CCCCC2)CC1=O (stereo unspecified),46*,59,-3,-2,0,-4
COc1ccc(C)cc1NC(=O)CCc1c(C)nn(-c2ccc(N3CCCCC3)nn2)c1C,61*,38,1,-1,11,7
COc1ccc(NC2CC(=O)N(C(C)C)C2=O)cc1 (stereo unspecified),60*,69,10,0,-2,-10
O=C1/C(=C/c2ccco2)Cc2ccccc21,·,22,0,1,?,-7
CCc1ccc(NC(=O)CCc2c(C)nn(-c3ccc(N4CCOCC4)nn3)c2C)cc1,23,33,-1,-6,-1,-8
SMILES,esBAF inh,MITF act,Vif imaging,N-glyco inh,Wnt act,PfHsp90 set2
O=C(CCN1C(=O)C2CCCCC2C1=O)Nc1nc2c(F)cc(F)cc2s1 (stereo unspecified),?,90*,-17,0,41*,33
Cc1ccc(NC(=O)c2cc(C)nc3ccccc23)cc1,-8,·,-4,7,0,6
O=C(CCc1ccccc1)c1ccc2c(c1)OCCCO2,76*,122*,19,-7,·,·
COC(=O)Cc1c(C)c2ccc(OCc3nn[nH]n3)cc2oc1=O,-6,-4,·,1,·,-7
CCN(C(=O)c1cc2c(=O)n3ccccc3nc2s1)C1CCCCC1,58*,36,8,0,10,10
O=C(Nc1cc(-c2ccccc2)[nH]n1)c1ccc(Cl)cc1,59*,·,-2,-4,40*,4
O=C(c1ccco1)N1CCN(Cc2cc(=O)oc3cc(O)ccc23)CC1,2,7,7,-3,0,15
COc1ccc(-c2cn3cc(C)ccc3n2)cc1Br,·,11,·,-11,18,3
COc1ccccc1NC(=O)Nc1nc(CC(=O)Nc2ccc(N(C)C)cc2)cs1,51*,15,16,-2,5,18
CC(C)c1ccc(CNc2ccc([N+](=O)[O-])cn2)cc1,·,89*,10,-4,7,8
CNC[C@H]1Oc2ccc(NS(=O)(=O)c3c(C)noc3C)cc2C(=O)N([C@H](C)CO)C[C@H]1C,-1,·,·,·,·,·
O=C(Nc1cccc(-c2nnc(-c3ccccc3)o2)c1)C1CC1,37,66,35,-1,2,5
COc1cccc(-c2nc(-c3ccccn3)no2)c1OC,43*,84*,19,0,60*,19
CCCCCCCCCCOC(=O)Cn1c(COc2cccc(C)c2)[n+](C)c2ccccc21,-21,·,-1,12,-6,105*
Cc1ccc(OCCOCCn2cnc3ccccc3c2=O)c([N+](=O)[O-])c1,·,-8,-10,4,-1,-4
Oc1ccc(Nc2ncnc3scc(-c4ccccc4)c23)cc1,·,-13,15,-5,-1,-9
Cc1ccc(S(=O)(=O)Nc2ccccc2)cc1[N+](=O)[O-],-1,4,-5,1,-2,-25
CCCC(=O)N1CCC1(C)C(=O)Nc1cc(-c2ccccc2)nn1C (stereo unspecified),55*,·,5,-3,33*,·
Cc1c(O)cc2c(c1O)C(=O)CC(c1ccccc1)O2 (stereo unspecified),-16,-46,?,43*,3,28
Cc1cc(OCc2cc(C(=O)N(C)C3CCOC3)no2)cc(C)c1Cl (stereo unspecified),83*,77,-6,-5,35*,-14
COc1ccc(-c2csc(-c3cccnc3)n2)cc1C,51*,76,115*,-1,10,-25
COc1ccc(C(=O)c2c3ccc(OC)cc3[n+]([O-])n2CCCC(N)=O)cc1,0,-4,-3,2,2,-2
CCN1CCN(C(=O)c2cc3ccc(OC)cc3[nH]2)CC1,29,95*,-7,0,11,4
CN(C)c1cccc(C(=O)NNC(=O)CN2C(=O)C3CC=CCC3C2=O)c1 (stereo unspecified),42*,47,14,-13,4,·
CC(C)(C)C(O)C(Cc1ccccc1Cl)n1cncn1 (stereo unspecified),1,7,9,0,1,92*
CCOc1ccc2nc(N3CCC(C(=O)N4CCN(C5CCCCC5)CC4)CC3)sc2c1,65*,-2,0,-10,-4,-9
O=C(CN1C(=O)NC(Cc2c[nH]c3ccccc23)C1=O)NCCc1ccc(F)cc1 (stereo unspecified),5,-15,1,0,3,-12
